The results in this text go back to PubChem BioAssay (EPA / NIEHS).

The term AC50 denotes the concentration giving half of the maximal activity seen.

Assay [1] in a line: ATG_GAL4_TRANS: Attagene TRANS-FACTORIAL HepG2 Assay for GAL4 (Internal Marker) (AID 2282976; active = hit-call score of the fitted dose curve at least 0.9, where 1 is the maximum). The settings on record: HepG2 Attagene TRANS GAL4 internal marker reporter. The method, boiled down:
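HepG2 cells transiently transfected with multiplexed GAL4-UAS reporter constructs were dosed for 24 h. Reporter mRNA was measured by RT-PCR, 6-FAM primer extension, HpaI digestion and capillary electrophoresis, and gain of signal was fitted relative to DMSO.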

For assay [2], the target named is Glucocorticoid receptor (Homo sapiens) (UniProt P04150). Put plainly: ATG_GR_TRANS: Attagene TRANS-FACTORIAL HepG2 Assay for human Glucocorticoid Receptor (GR) (AID 2282978; active = hit-call score of the fitted dose curve at least 0.9, where 1 is the maximum;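 also: activators score as hits since higher reporter transcript over DMSO is fitted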). The settings on record: HepG2 Attagene TRANS GR reporter, mRNA transcription. The method, boiled down:
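HepG2 cells transiently transfected with GAL4-UAS reporter units and exogenous GR-Gal4 chimera, dosed 24 h. Reporter mRNA by RT-PCR, FAM labeling, HpaI digest and capillary electrophoresis; gain-of-signal fit versus DMSO.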

Assay [3] addresses Oxysterols receptor LXR-alpha (Homo sapiens) (UniProt Q13133). In words: ATG_LXRa_TRANS: Attagene TRANS-FACTORIAL HepG2 Assay for human Liver X Receptor alpha (LXRa) (AID 2282980; active = hit-call score of the fitted dose curve at least 0.9, where 1 is the maximum). The conditions noted are these: HepG2 Attagene TRANS reporter, LXRa transactivation. The method, boiled down: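 HepG2 cells were transiently transfected with multiplexed reporter units driven by chimeric LXRa–GAL4 fusion proteins, then dosed for 24 h. Reporter mRNA was quantified by RT-PCR, fluorescent labelling and capillary electrophoresis; gain of signal fitted against DMSO baseline.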

Assay [4] has as its target Oxysterols receptor LXR-beta (Homo sapiens) (UniProt P55055). Put plainly: ATG_LXRb_TRANS: Attagene TRANS-FACTORIAL HepG2 Assay for human Liver X Receptor beta (LXRb) (AID 2282981; active = hit-call score of the fitted dose curve at least 0.9, where 1 is the maximum). The settings on record: HepG2 Attagene TRANS GAL4-LXRb reporter, mRNA. The method, boiled down: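 HepG2 cells transiently transfected with multiple reporter transcription units carrying chimeric NR-Gal4 proteins acting on GAL4-UAS reporters; compound exposure 24 h. Reporter mRNA quantified by RT-PCR, 6-FAM labelling, HpaI digestion and capillary electrophoresis; gain of signal versus DMSO.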

In assay [5] the target is Hepatocyte nuclear factor 4-alpha (Homo sapiens) (UniProt P41235). In words: ATG_HNF4a_TRANS: Attagene TRANS-FACTORIAL HepG2 Assay for human Hepatocyte Nuclear Factor 4 alpha (HNF4a) (AID 2282982; active = hit-call score of the fitted dose curve at least 0.9, where 1 is the maximum). The conditions noted are these: HepG2 HNF4a transactivation reporter, mRNA readout. The method, boiled down: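 HepG2 cells transiently transfected with multiplexed GAL4-UAS reporter units responsive to chimeric NR-GAL4 proteins; compound exposure 24 h. Reporter mRNA quantified by RT-PCR, 6-FAM labelling, HpaI digestion and capillary electrophoresis; gain of signal versus DMSO baseline.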

A short description of assay [6]: ATG_M_06_TRANS: Attagene TRANS-FACTORIAL HepG2 Assay for M06 Transcription Factor (Internal Marker) (AID 2282983; active = hit-call score of the fitted dose curve at least 0.9, where 1 is the maximum). The conditions noted are these: HepG2 Attagene TRANS M06 internal marker reporter. The method, boiled down: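 HepG2 cells transiently transfected with multiplexed GAL4-UAS reporter transcription units; after 24 h compound exposure, reporter mRNA measured by RT-PCR, FAM-labelled primer extension, HpaI digestion and capillary electrophoresis. Gain-of-signal fitted versus DMSO baseline; background control readout.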

Assay [7] can be described thus: ATG_M_32_TRANS: Attagene TRANS-FACTORIAL HepG2 Assay for M32 Transcription Factor (Internal Marker) (AID 2282984; active = hit-call score of the fitted dose curve at least 0.9, where 1 is the maximum). The conditions noted are these: HepG2 Attagene TRANS M32 internal marker reporter. In outline:
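HepG2 cells transiently transfected with multiple GAL4-UAS reporter transcription units, dosed for 24 hours; reporter mRNA quantified by RT-PCR, 6-FAM primer extension, HpaI digestion and capillary electrophoresis. Gain-of-signal fitted versus DMSO baseline; internal background-control marker.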

Assay [8] concerns the target Nuclear receptor subfamily 4 group A member 2 (Homo sapiens) (UniProt P43354). In words: ATG_NURR1_TRANS: Attagene TRANS-FACTORIAL HepG2 Assay for human Nuclear Receptor Related Protein 1 (NURR1) (AID 2282985; active = hit-call score of the fitted dose curve at least 0.9, where 1 is the maximum). The settings on record: HepG2 Attagene TRANS reporter, mRNA readout. In outline: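 HepG2 cells transiently transfected with GAL4-UAS reporter units and chimeric NR-Gal4 constructs; chemical exposure 24 h. Reporter mRNA quantified by RT-PCR, fluorescent labelling and capillary electrophoresis; gain of signal fitted relative to DMSO baseline.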

In assay [9] the target is Transcriptional activator Myb (Homo sapiens) (UniProt P10242). In words: ATG_Myb_CIS: Attagene CIS-FACTORIAL HepG2 Assay for human Myeloblastosis (Myb) Proto-Oncogene Transcription Factor (AID 2282986). The conditions noted are these: HepG2 Attagene CIS-FACTORIAL Myb reporter transcription; actives raise or lower the signal. The method, boiled down:
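Transiently transfected HepG2 cells carrying a multiplexed cis-promoter reporter set report endogenous Myb activity after 24 h compound exposure. Reporter mRNA is read by RT-PCR with capillary electrophoresis of fluorescent products, fitted bidirectionally against DMSO.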

Assay [10] in a line: ATG_NFI_CIS: Attagene CIS-FACTORIAL HepG2 Assay for human Nuclear Factor I (NFI) (AID 2282989). The settings on record: HepG2 cis-regulatory reporter, NFI response element transcription; actives raise or lower the signal. In outline:
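Reporter transcripts were measured by RT-PCR with fluorescent primer extension and capillary electrophoresis 24 h post-treatment. HepG2 cells carried transiently transfected cis-regulated reporter constructs reporting endogenous factor activity; gain or loss fitted against DMSO baseline.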

The target of assay [11] is Myc proto-oncogene protein (Homo sapiens) (UniProt P01106). In words: ATG_Myc_CIS: Attagene CIS-FACTORIAL HepG2 Assay for human Myelocytomatosis (Myc) Proto-Oncogene Transcription Factor (AID 2282990). The settings on record: HepG2, Attagene cis-reporter transcription factor activity; actives raise or lower the signal. The method, boiled down: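 DMSO-normalised, bidirectionally fitted reporter mRNA signal. HepG2 cells transfected with cis reporter constructs, treated 24 h; transcripts detected by RT-PCR, 6-FAM primer extension and CE.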

Assay [12] in a line: ATG_NF_kB_CIS: Attagene CIS-FACTORIAL HepG2 Assay for human Nuclear Factor Kappa B (NF-kB) (AID 2282991). The settings on record: HepG2 Attagene cis-factorial NF-kB reporter mRNA; actives raise or lower the signal. In outline: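 HepG2 cells transfected with cis-promoter-driven reporter units, so endogenous transcription factor activity is measured. Reporter mRNA quantified 24 h after dosing by RT-PCR and capillary electrophoresis, with bidirectional fitting against DMSO.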

Assay [13] can be described thus: ATG_NRF2_ARE_CIS: Attagene CIS-FACTORIAL HepG2 Assay for human Nuclear Factor Erythroid 2 Related Factor 2 (NFR2) response to Antioxidant Response Elements (ARE) (AID 2282992).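 As to AC50: reporter mRNA level measured by RT-PCR and capillary electrophoresis fluorescence.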 The conditions noted are these: HepG2 Attagene ARE/NRF2 reporter, transcription factor activity; actives raise or lower the signal. In outline:
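Transient MRTU transfection of HepG2; 24 h compound exposure; TriZol RNA, RT with oligo(dT), PCR, 6-FAM primer extension, HpaI cut, CE. Bidirectional fit vs DMSO.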

A short description of assay [14]: ATG_Oct_MLP_CIS: Attagene CIS-FACTORIAL HepG2 Assay for human Octamer-Binding Transcription Factor (Oct) (AID 2282993). The settings on record: HepG2 Attagene cis-factorial Oct reporter, mRNA; actives raise or lower the signal. The method, boiled down: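 Readout is reporter transcript level from RT-PCR with fluorescent primer extension and capillary electrophoresis, fitted in both directions against DMSO. Transfected HepG2 reporter units report endogenous factor activity after 24 h dosing.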

The nature of assay [15]: BSK_3C_TissueFactor: BioMAP Diversity Plus: 3C Assay for Tissue Factor Biomarker Activity (AID 2282997). The conditions noted are these: BioMAP 3C HUVEC, tissue factor biomarker readout; actives raise or lower the signal. The method, boiled down: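 Primary human umbilical vein endothelial cells in the 3C system were exposed to test chemical for 24 h, then Tissue Factor measured by ELISA. Activity was fitted bidirectionally against DMSO as negative control and baseline.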

Assay [16] in a line: BSK_3C_uPAR: BioMAP Diversity Plus: 3C Assay for Urokinase-type plasminogen activator receptor (uPAR) Biomarker Activity (AID 2282998). The conditions noted are these: BioMAP 3C HUVEC, uPAR biomarker ELISA; actives raise or lower the signal. The method, boiled down: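 Cell-surface uPAR on HUVEC (3C system) read by ELISA at 24 h post-treatment, with DMSO as baseline and fitting in both directions. Parallel cultures stained with SRB to flag overt cytotoxicity.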
For orientation: ELISA stands for enzyme-linked immunosorbent assay.

Assay [17] deals with Estrogen-related receptor gamma (Homo sapiens) (UniProt P62508). In words: ATG_ERRg_TRANS: Attagene TRANS-FACTORIAL HepG2 Assay for human Estrogen-Related Receptor gamma (ERRg) (AID 2282977; active = hit-call score of the fitted dose curve at least 0.9, where 1 is the maximum;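 also: hits increase reporter signal over DMSO so potencies reflect activators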). The settings on record: HepG2 Attagene TRANS reporter, ERRg transactivation. The method, boiled down: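 Transient HepG2 transfectants, 24 h compound exposure, GAL4-UAS reporter mRNA by RT-PCR/6-FAM labelling/capillary electrophoresis; positive direction vs DMSO.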

In assay [18] the target is Cellular tumor antigen p53 (Homo sapiens) (UniProt P04637). In words: ATG_p53_CIS: Attagene CIS-FACTORIAL HepG2 Assay for human p53 Transcription Factor (AID 2282994). The settings on record: HepG2 p53 cis-element reporter, Attagene mRNA; actives raise or lower the signal. In outline:
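HepG2, transient MRTU transfection (cis promoter elements, endogenous TFs); 24 h dosing; RNA isolation, RT-PCR, 6-FAM primer extension, HpaI digest, CE fluorescence; bidirectional fit vs DMSO.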

Assay [19] addresses Nuclear respiratory factor 1 (Homo sapiens) (UniProt Q16656). Put plainly: ATG_NRF1_CIS: Attagene CIS-FACTORIAL HepG2 Assay for human Nuclear Respiratory Factor 1 (NRF1) Orphan Gene (AID 2282987). The settings on record: HepG2 NRF1 cis-element reporter, Attagene multiplex; actives raise or lower the signal. In outline: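 HepG2 cells transiently transfected with multiple cis-regulated reporter units, exposed 24 h. Reporter mRNAs measured by RT-PCR, fluorescent labelling, HpaI digestion and capillary electrophoresis; bidirectional fitting against DMSO.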

In assay [20] the target is Bile acid receptor (Homo sapiens) (UniProt Q96RI1). In words: ATG_FXR_TRANS: Attagene TRANS-FACTORIAL HepG2 Assay for Farnesoid X Receptor (FXR) (AID 2282979; active = hit-call score of the fitted dose curve at least 0.9, where 1 is the maximum;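 also: hits raise reporter mRNA above DMSO so AC50 marks FXR activation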). The conditions noted are these: HepG2 Attagene TRANS FXR-GAL4 reporter transcription. In outline: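 HepG2 cells transiently transfected with reporter constructs in which a chimeric FXR-GAL4 protein drives a GAL4-UAS reporter; 24 h compound exposure. Reporter mRNA measured by RT-PCR, FAM labelling, HpaI digestion and capillary electrophoresis; gain-of-signal versus DMSO.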

Where “and” joins values, the source holds several entries; their conditions need not be identical. Equal entries are not always repeated. Records with an inconclusive call do not appear. Some compounds were tested as several samples or in several runs, with calls that do not always agree. Calls of active or inactive are those of the source. The calls were made as follows, unless noted: active = hit-call score of the fitted dose curve at least 0.9, where 1 is the maximum; inactive = score below 0.9.

Chain of Myc proto-oncogene protein (Homo sapiens) (P01106 whole entry, looked up): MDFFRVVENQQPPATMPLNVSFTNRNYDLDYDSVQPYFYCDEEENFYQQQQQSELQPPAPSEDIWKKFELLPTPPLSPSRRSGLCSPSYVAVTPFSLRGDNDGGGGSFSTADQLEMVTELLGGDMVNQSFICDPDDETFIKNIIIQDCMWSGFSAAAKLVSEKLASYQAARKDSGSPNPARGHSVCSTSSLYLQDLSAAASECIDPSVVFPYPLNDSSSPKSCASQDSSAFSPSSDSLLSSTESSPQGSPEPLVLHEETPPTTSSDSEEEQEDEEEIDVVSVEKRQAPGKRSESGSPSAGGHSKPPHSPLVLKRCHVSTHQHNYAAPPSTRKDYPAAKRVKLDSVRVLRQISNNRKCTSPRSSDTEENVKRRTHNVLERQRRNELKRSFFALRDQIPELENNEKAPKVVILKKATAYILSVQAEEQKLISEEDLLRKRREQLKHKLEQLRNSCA
Chain of Oxysterols receptor LXR-alpha (Homo sapiens) (Q13133 whole entry, looked up, the tested form may be a part): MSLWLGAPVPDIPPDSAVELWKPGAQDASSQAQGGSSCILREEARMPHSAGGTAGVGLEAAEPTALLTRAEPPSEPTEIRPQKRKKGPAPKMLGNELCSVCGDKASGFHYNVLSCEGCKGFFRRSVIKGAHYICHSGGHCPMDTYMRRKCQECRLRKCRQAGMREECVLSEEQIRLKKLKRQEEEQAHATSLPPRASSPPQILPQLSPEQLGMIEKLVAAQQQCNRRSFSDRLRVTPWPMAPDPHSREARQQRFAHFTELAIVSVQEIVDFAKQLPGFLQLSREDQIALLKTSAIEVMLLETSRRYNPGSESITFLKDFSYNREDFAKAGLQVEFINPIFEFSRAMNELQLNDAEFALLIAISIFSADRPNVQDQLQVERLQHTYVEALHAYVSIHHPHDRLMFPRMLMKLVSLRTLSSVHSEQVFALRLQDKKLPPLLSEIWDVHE
Chain of Oxysterols receptor LXR-beta (Homo sapiens) (P55055 whole entry, looked up, the tested form may be a part): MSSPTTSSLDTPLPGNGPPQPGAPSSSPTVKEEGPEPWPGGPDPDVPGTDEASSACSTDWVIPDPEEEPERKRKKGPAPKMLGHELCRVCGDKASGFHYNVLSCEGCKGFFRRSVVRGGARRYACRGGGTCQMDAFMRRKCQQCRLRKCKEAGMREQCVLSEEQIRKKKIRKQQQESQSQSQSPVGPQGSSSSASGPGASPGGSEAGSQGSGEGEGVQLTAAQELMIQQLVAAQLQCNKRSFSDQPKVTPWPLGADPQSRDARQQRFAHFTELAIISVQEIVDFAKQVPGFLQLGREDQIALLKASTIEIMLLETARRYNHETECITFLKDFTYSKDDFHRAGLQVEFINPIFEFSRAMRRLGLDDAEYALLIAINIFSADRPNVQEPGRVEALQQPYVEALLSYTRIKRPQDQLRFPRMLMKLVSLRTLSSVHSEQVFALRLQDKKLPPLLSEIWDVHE
Chain of Hepatocyte nuclear factor 4-alpha (Homo sapiens) (P41235 whole entry, looked up, the tested form may be a part): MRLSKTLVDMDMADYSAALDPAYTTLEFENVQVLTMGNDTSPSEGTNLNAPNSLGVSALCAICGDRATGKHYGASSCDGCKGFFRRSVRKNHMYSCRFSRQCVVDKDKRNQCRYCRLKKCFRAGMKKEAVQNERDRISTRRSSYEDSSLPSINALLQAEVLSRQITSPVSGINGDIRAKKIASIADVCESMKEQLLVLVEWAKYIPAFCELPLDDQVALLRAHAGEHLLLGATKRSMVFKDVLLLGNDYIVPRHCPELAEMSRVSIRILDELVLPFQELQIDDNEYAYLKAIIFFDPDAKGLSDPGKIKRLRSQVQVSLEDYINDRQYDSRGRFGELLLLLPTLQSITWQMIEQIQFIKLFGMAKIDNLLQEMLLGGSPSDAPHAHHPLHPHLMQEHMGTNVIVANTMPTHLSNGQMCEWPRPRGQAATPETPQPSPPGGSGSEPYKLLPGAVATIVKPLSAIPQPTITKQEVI
Chain of Transcriptional activator Myb (Homo sapiens) (P10242 whole entry, looked up): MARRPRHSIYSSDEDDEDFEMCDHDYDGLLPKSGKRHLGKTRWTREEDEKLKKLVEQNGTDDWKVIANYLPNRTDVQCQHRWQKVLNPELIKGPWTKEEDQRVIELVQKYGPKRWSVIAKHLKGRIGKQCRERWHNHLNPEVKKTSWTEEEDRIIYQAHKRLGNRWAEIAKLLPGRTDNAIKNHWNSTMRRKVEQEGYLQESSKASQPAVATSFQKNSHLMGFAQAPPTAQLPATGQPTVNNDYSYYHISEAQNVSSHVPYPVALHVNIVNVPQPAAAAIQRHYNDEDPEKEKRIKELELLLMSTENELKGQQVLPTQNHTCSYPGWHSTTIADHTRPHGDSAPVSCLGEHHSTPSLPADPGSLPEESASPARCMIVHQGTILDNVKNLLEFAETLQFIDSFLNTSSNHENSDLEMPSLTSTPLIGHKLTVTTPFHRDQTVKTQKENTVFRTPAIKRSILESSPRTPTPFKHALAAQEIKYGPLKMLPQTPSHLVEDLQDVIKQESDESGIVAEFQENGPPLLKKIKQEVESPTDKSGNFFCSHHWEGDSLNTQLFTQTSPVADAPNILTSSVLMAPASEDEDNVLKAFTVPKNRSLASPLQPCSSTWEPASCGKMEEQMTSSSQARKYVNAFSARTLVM
Chain of Glucocorticoid receptor (Homo sapiens) (P04150 whole entry, looked up, the tested form may be a part): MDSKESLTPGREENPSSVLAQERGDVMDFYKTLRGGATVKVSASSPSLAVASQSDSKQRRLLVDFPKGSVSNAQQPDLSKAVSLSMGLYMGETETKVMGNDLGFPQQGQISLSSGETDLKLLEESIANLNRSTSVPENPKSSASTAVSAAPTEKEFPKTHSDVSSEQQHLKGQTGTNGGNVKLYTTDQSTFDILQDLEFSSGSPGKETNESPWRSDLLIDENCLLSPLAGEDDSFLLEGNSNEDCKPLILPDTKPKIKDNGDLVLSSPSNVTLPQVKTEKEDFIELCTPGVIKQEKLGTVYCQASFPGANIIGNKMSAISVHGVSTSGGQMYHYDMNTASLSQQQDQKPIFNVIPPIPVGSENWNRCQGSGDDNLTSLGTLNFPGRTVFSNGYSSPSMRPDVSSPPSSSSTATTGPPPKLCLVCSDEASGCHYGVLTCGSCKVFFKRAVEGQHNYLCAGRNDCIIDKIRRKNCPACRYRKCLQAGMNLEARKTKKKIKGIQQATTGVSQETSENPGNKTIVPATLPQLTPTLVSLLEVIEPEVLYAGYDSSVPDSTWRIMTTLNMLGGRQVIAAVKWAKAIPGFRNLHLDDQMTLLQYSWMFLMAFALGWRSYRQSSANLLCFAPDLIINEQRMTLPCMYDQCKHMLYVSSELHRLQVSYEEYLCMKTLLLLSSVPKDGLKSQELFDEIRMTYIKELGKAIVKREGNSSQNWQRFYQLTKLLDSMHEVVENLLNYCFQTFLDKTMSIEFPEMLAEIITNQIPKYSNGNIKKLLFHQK
Chain of Nuclear receptor subfamily 4 group A member 2 (Homo sapiens) (P43354 whole entry, looked up, the tested form may be a part): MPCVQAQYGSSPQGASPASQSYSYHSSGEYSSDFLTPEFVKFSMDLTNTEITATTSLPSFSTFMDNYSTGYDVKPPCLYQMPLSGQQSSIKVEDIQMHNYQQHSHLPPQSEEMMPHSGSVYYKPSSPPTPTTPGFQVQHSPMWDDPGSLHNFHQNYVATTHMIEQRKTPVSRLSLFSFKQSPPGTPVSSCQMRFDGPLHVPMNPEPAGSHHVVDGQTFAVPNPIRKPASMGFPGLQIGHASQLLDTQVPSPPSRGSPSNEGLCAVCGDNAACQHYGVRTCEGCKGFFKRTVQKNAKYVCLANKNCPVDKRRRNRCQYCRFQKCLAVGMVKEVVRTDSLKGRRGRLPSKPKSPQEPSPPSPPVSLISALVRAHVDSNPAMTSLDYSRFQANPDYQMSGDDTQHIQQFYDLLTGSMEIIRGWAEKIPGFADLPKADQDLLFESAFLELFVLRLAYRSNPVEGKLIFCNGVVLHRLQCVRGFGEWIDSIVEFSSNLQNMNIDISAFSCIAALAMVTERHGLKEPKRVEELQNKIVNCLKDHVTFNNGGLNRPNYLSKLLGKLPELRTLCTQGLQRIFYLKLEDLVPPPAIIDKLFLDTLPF
Chain of Estrogen-related receptor gamma (Homo sapiens) (P62508 whole entry, looked up, the tested form may be a part): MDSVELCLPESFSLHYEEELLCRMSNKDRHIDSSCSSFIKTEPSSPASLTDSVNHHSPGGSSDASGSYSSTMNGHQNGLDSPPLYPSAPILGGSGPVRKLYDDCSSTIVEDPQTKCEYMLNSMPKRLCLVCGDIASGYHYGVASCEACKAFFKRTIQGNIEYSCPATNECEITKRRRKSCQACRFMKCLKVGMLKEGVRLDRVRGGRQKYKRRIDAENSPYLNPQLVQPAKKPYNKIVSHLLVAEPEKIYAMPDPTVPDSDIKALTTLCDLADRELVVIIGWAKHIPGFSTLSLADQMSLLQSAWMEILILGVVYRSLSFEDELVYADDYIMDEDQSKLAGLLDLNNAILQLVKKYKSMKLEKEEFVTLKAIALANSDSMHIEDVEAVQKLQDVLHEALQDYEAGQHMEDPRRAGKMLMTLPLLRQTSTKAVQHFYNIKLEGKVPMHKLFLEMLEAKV
Chain of Cellular tumor antigen p53 (Homo sapiens) (P04637 whole entry, looked up): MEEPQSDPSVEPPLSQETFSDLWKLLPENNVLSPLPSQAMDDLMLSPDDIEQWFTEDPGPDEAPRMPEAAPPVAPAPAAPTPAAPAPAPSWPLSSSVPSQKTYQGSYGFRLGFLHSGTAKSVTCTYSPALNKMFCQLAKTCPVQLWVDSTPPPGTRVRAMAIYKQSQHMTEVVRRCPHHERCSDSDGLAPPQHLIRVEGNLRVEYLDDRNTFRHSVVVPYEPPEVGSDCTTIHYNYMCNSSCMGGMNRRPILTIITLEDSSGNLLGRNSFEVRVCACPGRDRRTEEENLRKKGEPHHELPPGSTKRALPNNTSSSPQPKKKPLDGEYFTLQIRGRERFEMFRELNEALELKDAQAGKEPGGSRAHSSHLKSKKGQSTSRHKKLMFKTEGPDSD

With `O=[N+]([O-])c1cc(C(F)(F)F)c(Cl)c([N+](=O)[O-])c1Nc1ncc(C(F)(F)F)cc1Cl`, the result in assay [1], in assay [2], in [3], in assay [4], in assay [5] and in assay [6] was inactive. The compound was called inactive in assay [7], in assay [8], in assay [9], in [10], in assay [11] and in assay [12]. For the same compound, the result in assay [13] and in assay [14] was inactive. In addition, the AC50 in [12] is 11.9 µM (active); in assay [13], 2.7 µM (active); in assay [15], 1.16 µM (active) and 2.68 µM (active); in [16], 1.05 µM (active) and 3.18 µM (active).

In the case of `CC1=NNC(=O)N(/N=C/c2cccnc2)C1`, the compound was classed as inactive in [17], in assay [3], in assay [4], in assay [5], in assay [6] and in assay [7]. Also, the outcome in assay [8], in assay [9], in assay [10], in assay [11], in assay [12] and in assay [13] was inactive. Also, the result in assay [14], in assay [18], in [15] and in assay [16] was inactive.

`CCOP(=S)(Oc1cnc(C(C)(C)C)nc1)OC(C)C` (centres undefined): the call in [17], in assay [2], in assay [5], in [6], in assay [9] and in assay [19] was inactive. The call in assay [10] and in assay [11] was inactive. The concentration at half-maximal activity (AC50) in assay [3] is 9.2 µM (active); in assay [4], 11.1 µM (active); in [12], 22.4 µM (active); in assay [13] it was 14.1 µM (active); in assay [14] it was 2.06 µM (active); in [15] it was 31.9 µM (active). Further, the concentration at half-maximal activity (AC50) in assay [16] is 36.2 µM (active).

For `CN1COCN(Cc2cnc(Cl)s2)C1=N[N+](=O)[O-]`, the call in [2], in [20], in assay [3], in assay [4], in [5] and in assay [6] was inactive. Further, the outcome in assay [7], in [9], in [10], in assay [11], in [12] and in [13] was inactive. For the same compound, the result in [14], in assay [15] and in assay [16] was inactive.
